Results from PubChem BioAssay (Tox21).
Results filed as inconclusive are left out. Calls of active or inactive are those of the source. Calls come from the whole dose curve; as a rule, active = well fitted activation curve with a large enough effect in the signal ratio in the repeat runs (not every such curve was filed as active); inconclusive = weak or mixed curves, or effect the other way; inactive = flat fitted curve, though single readings scatter; the % refers to the signal ratio.

experiment: qHTS assay to identify small molecule agonists of the endoplasmic reticulum stress response signaling pathway (AID 1159516); settings: ESRE-bla HeLa, ER stress beta-lactamase reporter, 5 h; series mostly up to 61 µM
Source text: National Center for Advancing Translational Sciences [NCATS]
NIH Chemical Genomics Center [NCGC]
U.S. Environmental Protection Agency [EPA]
National Institutes of Environmental Health Sciences [NIEHS]
National Toxicology Program [NTP]
U.S. Food and Drug Administration [FDA]
Endoplasmic Reticulum (ER) plays an important role in cellular signaling, protein folding/maturation, stress response, lipid biosynthesis, calcium storage and release etc. Under stress conditions, proteins in ER misfold or unfold, and leading to the expression of ER stress responsive genes. ER stress has been associated with a variety of pathophysiological conditions such as cancer, inflammation, neurodegenerative diseases, diabetes, ischemic heart disease etc. To identify the compounds that induce ER stress response, an ER stress reporter cell line, CellSensor ESRE-bla HeLa (Life Technologies, Carlsbad, CA) containing a beta-lactamase reporter gene under control of the Endoplasmic reticulum Stress Response Element (ESRE) was used to screen Tox21 10K compound library.
Tox21 Assay Protocol Summary:
ESRE-bla HeLa cells were dispensed at 1,500 cells/6 uL of assay medium per well into black wall/clear-bottom 1536-well plates using a Multidrop Combi (ThermoFisher Scientific, Waltham, MA) dispenser. After the assay plates were incubated at 37 C and 5% CO2 for an overnight, 23 nL of compounds dissolved in DMSO, positive controls or DMSO only was transferred to the assay plate by a Pintool station (Kalypsys, San Diego, CA). The assay plates were incubated at 37 C and 5% CO2 for 5 hr. One uL of LiveBLAzer B/G FRET substrate (Life Technologies) was added using a Flying Reagent Dispenser (Aurora Discovery, San Diego, CA) and the plates were incubated at room temperature for 2 hr. Fluorescence intensity (405 nm excitation, 460 nm and 530 nm emissions) was measured using an Envision plate reader (PerkinElmer, Shelton, CT).

Row | SMILES | outcome
1 | O=C(O)CCCCCCCCCCC(=O)O | inactive
2 | CCCCCCCCCCCCc1ccccc1 | inactive
3 | O=S(=O)(O)c1ccc2ccccc2c1 | inactive
4 | COc1ccc2cc([C@H](C)C(=O)O)ccc2c1 | inactive
5 | OCCOCCOCCO | inactive
6 | CCCCC(CC)COC(=O)CS (stereo not given) | inactive
7 | CCC(O)OCCCOC (stereo not given) | inactive
8 | CCCCCCOCCO | inactive
9 | c1ccc2scnc2c1 | inactive
10 | Nc1cc([N+](=O)[O-])ccc1O | inactive
11 | C[Si](O[Si](C)(C)C)O[Si](C)(C)C | inactive
12 | CCCCCCCCC/C=C/CC1CC(=O)OC1=O (stereo not given) | inactive
13 | COS(C)(=O)=O | inactive
14 | CCCCCCCCCCCCS | inactive
15 | CC(C)c1ccc(S(=O)(=O)O)cc1 | inactive
16 | CN(C)CCCN | inactive
17 | CCCCOC(=O)COc1ccc(Cl)cc1Cl | inactive
18 | O=P(OC(CCl)CCl)(OC(CCl)CCl)OC(CCl)CCl | inactive
19 | C[C@H]1C[C@H]2[C@@H]3CCC4=CC(=O)C=C[C@]4(C)[C@@]3(F)[C@@H](O)C[C@]2(C)[C@@]1(O)C(=O)CO | inactive
20 | O=C(OCCOCCOC(=O)c1ccccc1)c1ccccc1 | inactive

Row | SMILES | outcome
21 | O=C(O)CC(C(=O)O)C(CC(=O)O)C(=O)O (stereo not given) | inactive
22 | Cc1ccc(S(N)(=O)=O)cc1 | inactive
23 | CCN(CC)CCCC(C)Nc1ccnc2cc(Cl)ccc12 (stereo not given) | inactive
24 | C#C[C@]1(O)CC[C@H]2[C@@H]3CCC4=CC(=O)CC[C@@H]4[C@H]3CC[C@@]21C | inactive
25 | C=CCOC(=O)c1ccccc1C(=O)OCC=C | inactive
26 | O=C=NCCCCCCN=C=O | inactive
27 | O=C(CC(C(=O)OC1CCCCC1)S(=O)(=O)O)OC1CCCCC1 (stereo not given) | inactive
28 | C/C=C1/CC2C=CC1C2 (stereo not given) | inactive
29 | Nc1ccccc1[N+](=O)[O-] | inactive
30 | Cc1cnc(C(=O)NCCc2ccc(S(=O)(=O)NC(=O)NC3CCCCC3)cc2)cn1 | inactive
31 | O=C(O)[C@H](O)[C@@H](O)[C@H](O)[C@H](O)CO | inactive
32 | NNc1nncc2ccccc12 | inactive
33 | ON=C1CCCCC1 | inactive
34 | O=C(O)c1ccc(C(=O)O)cc1 | inactive
35 | CCCCCCCCCCCCOCCO | inactive
36 | CC(c1cc2ccccc2s1)N(O)C(N)=O (stereo not given) | inactive
37 | CC(=O)Nc1cccc(O)c1 | inactive
38 | Cc1cccnc1 | inactive
39 | CC[C@H](C)C(=O)O[C@H]1C[C@@H](C)C=C2C=C[C@H](C)[C@H](CC[C@@H]3C[C@@H](O)CC(=O)O3)[C@H]21 | inactive
40 | CC1=CCC2CC1C2(C)C (stereo not given) | inactive
